# Data as given in PubChem BioAssay AID1053126 (Broad Institute, 2014).
# Potency and affinity values are given separately. Calls of active or inactive are those of the source.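 The calls were made as follows: active = cell killing with a fitted half-effect concentration at or below twice the top valid dose; inconclusive = flat curve with 30 to 70 percent drop, or poor fit; inactive = the rest.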
# Assay: HEK293T cell cytotoxicity, dose response, cytotoxicity control, ATP luminescence, cherry-pick, set 6 (AID 1053126)
# Conditions: HEK293T viability, CellTiter-Glo ATP luminescence, 72 h; series mostly up to 26 µM
row,Structure (SMILES),outcome
1,Cc1nc2ccc(S(=O)(=O)Nc3ccc(-c4nc5cccnc5s4)cc3)cc2s1,inactive
2,CCCOc1ccccc1/C=C1\SC(N)=NC1=O,inactive
3,COc1ccc(C(=O)Oc2cc(N)n(S(=O)(=O)c3ccccc3)n2)cc1,inactive
4,CCNc1nc2nc3ccc(C)cn3c(=O)c2cc1C(=O)NCC1CCCO1 (stereo not drawn),inactive
5,N=c1c(C(=O)NCC2CCCO2)cc2c(=O)n3ccccc3nc2n1Cc1ccc(Cl)cc1 (stereo not drawn),inactive
6,Cc1cccn2c(=O)c3cc(C(N)=S)c(=N)n(CCCN4CCOCC4)c3nc12,inactive
7,CCOC(=O)C(NC(=O)c1ccccc1)(OCC1(CC)COC1)C(F)(F)F (stereo not drawn),inactive
8,COCCNC(=S)N/N=C/c1ccc(-c2ccc([N+](=O)[O-])cc2)o1,inactive
9,CCCOc1ccc(NC(=O)c2c(-c3ccccc3)noc2C)cc1,inactive
10,C=CCn1c(=N)c(C#N)cc2c(=O)n3ccccc3nc21,inactive
11,Cc1ccc2c(c1)N(C(=O)CCC(=O)NCCCN1CCOCC1)CC(C)O2 (stereo not drawn),inactive
12,CCOc1ccc(-n2c(SCC(=O)Nc3nccs3)nnc2-c2ccoc2C)cc1,inactive
13,CCn1c2ccccc2c(=O)c2ccccc21,inactive
14,CSC1=NSC2=NC(=O)/C(=C/c3coc4ccc(O)cc4c3=O)C(=N)N12,inactive
15,CCCCN(CCCC)CC(O)Cn1c2ccccc2c(=O)c2ccccc21 (stereo not drawn),inactive
16,CCn1c(=N)c(S(=O)(=O)c2ccccc2)cc2c(=O)n3ccccc3nc21,inactive
17,CCN(CC)CCCNc1nc(C)cc(COC)c1C#N,inactive
18,CCN(CC)c1ccc2cc(C(N)=O)c(=O)oc2c1,inactive
